Assay results published in PubChem BioAssay AID1159580 (chemical genetic matrix, 2015).
Out of some 5,500 compounds screened, about 2,000 (36%) were called active. Roughly 18% stayed inconclusive and do not appear here. No stated cut-off is given here; in the data, active means normalized growth mostly below about 0.91 (no sharp cut-off); inconclusive means no clear call, values can overlap the other calls; inactive means mostly above about 0.92. Some of the results follow.

Experiment: chemical genetic growth profiling, strain panel (AID 1159580);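 further: tested at 20 µM; growth read once vehicle control cultures reached saturation at 30 °C; 1 = growth at the plate median or of vehicle wells; lower values mean less growth of the strain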
Conditions: S. cerevisiae deletion strains, growth OD
[1] = locus YDL101C, strain DUN1, active compounds read low
[2] = locus YHR030C, strain SLT2, active compounds read low

Measured: normalized growth

CC(C)c1cccc(C(C)C)c1OC(=O)NC(=O)c1c(Cl)cccc1Cl
inactive: locus YAR019C, strain CDC15, active compounds read low 0.98 | locus YBL105C, strain PKC1, active compounds read low 0.984 | locus YBR135W, strain CKS1, active compounds read low 0.983 | locus YBR136W, strain MEC1, active compounds read low 0.989 | locus YBR160W, strain CDC28, active compounds read low 0.985 | locus YDL017W, strain CDC7, active compounds read low 0.985 | locus YDL028C, strain MPS1, active compounds read low 0.989 | [1] 0.971 | locus YDL108W, strain KIN28, active compounds read low 0.985 | locus YDL132W, strain cdc53, active compounds read low 0.985 | locus YDL214C, strain PRR2, active compounds read low 0.974 | locus YDR052C, strain DBF4, active compounds read low 0.978 | locus YDR054C, strain cdc34, active compounds read low 0.977 | locus YDR226W, strain ADK1, active compounds read low 0.975 | locus YDR477W, strain SNF1, active compounds read low 0.982 | locus YER123W, strain YCK3, active compounds read low 0.942 | locus YER133W, strain GLC7, active compounds read low 0.983 | locus YFL009W, strain cdc4, active compounds read low 0.99 | locus YFL029C, strain CAK1, active compounds read low 0.979 | locus YFR003C, strain YPI1, active compounds read low 0.982 | locus YFR019W, strain FAB1, active compounds read low 0.969 | locus YFR028C, strain CDC14, active compounds read low 0.988 | locus YGR040W, strain KSS1, active compounds read low 0.979 | locus YGR052W, strain FMP48, active compounds read low 1.01 | locus YGR092W, strain DBF2, active compounds read low 0.992 | [2] 0.966 | locus YHR079C, strain IRE1, active compounds read low 0.911 | locus YHR082C, strain KSP1, active compounds read low 1.04 | locus YHR205W, strain SCH9, active compounds read low 0.945 | locus YIL147C, strain SLN1, active compounds read low 0.988 | locus YJL095W, strain BCK1, active compounds read low 0.956 | locus YJL128C, strain PBS2, active compounds read low 0.928 | locus YJL157C, strain FAR1, active compounds read low 0.957 | locus YJR016C, strain ILV3, active compounds read low 0.985 | locus YJR066W, strain TOR1 (second series), active compounds read low 0.945 | locus YJR066W, strain TOR1, active compounds read low 1.03 | locus YKL048C, strain ELM1, active compounds read low 0.986 | locus YKL067W, strain YNK1, active compounds read low 0.966 | locus YKL101W, strain HSL1, active compounds read low 0.956 | locus YKL193C, strain SDS22, active compounds read low 0.99 | locus YKL203C, strain TOR2, active compounds read low 1.01 | locus YLR113W, strain HOG1, active compounds read low 0.866 | locus YLR133W, strain CKI1, active compounds read low 0.96 | locus YLR403W, strain SFP1, active compounds read low 0.962 | locus YML070W, strain DAK1, active compounds read low 0.972 | locus YMR001C, strain CDC5, active compounds read low 0.986 | locus YMR205C, strain PFK2 (second series), active compounds read low 0.98 | locus YMR277W, strain FCP1, active compounds read low 0.986 | locus YNL006W, strain LST8, active compounds read low 0.982 | locus YNL020C, strain ARK1, active compounds read low 0.957 | locus YNL161W, strain CBK1, active compounds read low 0.976 | locus YNL183C, strain NPR1, active compounds read low 0.979 | locus YNL207W, strain RIO2, active compounds read low 0.98 | locus YNL222W, strain SSU72, active compounds read low 0.987 | locus YNL307C, strain MCK1 (second series), active compounds read low 0.958 | locus YOL078W, strain AVO1, active compounds read low 0.985 | locus YOL136C, strain PFK27, active compounds read low 0.945 | locus YOR061W, strain CKA2, active compounds read low 0.972 | locus YOR119C, strain RIO1, active compounds read low 1.04 | locus YOR231W, strain MKK1, active compounds read low 0.945 | locus YOR329C, strain SCD5, active compounds read low 0.971 | locus YPL031C, strain PHO85, active compounds read low 0.954 | locus YPL153C, strain RAD53, active compounds read low 0.984 | locus YPL204W, strain HRR25, active compounds read low 0.943 | locus YPL209C, strain IPL1, active compounds read low 0.991 | locus YPL256C, strain CLN2, active compounds read low 0.919 | locus YPR025C, strain CCL1, active compounds read low 0.982 | locus YPR106W, strain ISR1, active compounds read low 0.978 | locus YPR111W, strain DBF20, active compounds read low 0.96 | strain NNK1, active compounds read low 0.962 | strain TSCII, active compounds read low 0.978

COC(=O)C(Cc1c[nH]c2ccccc12)NC(=O)c1c(Cl)cccc1Cl (configuration not stated)
inactive: locus YAL013W, strain DEP1, active compounds read low 1 | locus YBR229C, strain ROT2, active compounds read low 0.992 | [1] 0.993 | locus YDR150W, strain NUM1, active compounds read low 0.993 | locus YEL061C, strain CIN8, active compounds read low 1.01 | locus YGR078C, strain PAC10, active compounds read low 0.994 | [2] 0.97 | locus YHR087W, strain rtc3, active compounds read low 0.985 | locus YJR043C, strain POL32, active compounds read low 1 | locus YJR075W, strain HOC1, active compounds read low 0.994 | locus YLR039C, strain RIC1, active compounds read low 0.996 | locus YLR058C, strain SHM2 (second series), active compounds read low 1.01 | locus YLR085C, strain ARP6, active compounds read low 0.981 | locus YLR262C, strain YPT6, active compounds read low 1 | locus YML094W, strain GIM5, active compounds read low 1 | locus YMR219W, strain ESC1, active compounds read low 1 | locus YMR263W, strain SAP30, active compounds read low 0.994 | locus YMR307W, strain GAS1, active compounds read low 0.915 | locus YNL153C, strain GIM3, active compounds read low 0.993 | locus YNL298W, strain CLA4 (second series), active compounds read low 1 | locus YNL322C, strain KRE1, active compounds read low 0.99 | locus YNR030W, strain Alg12, active compounds read low 0.999 | locus YOL006C, strain TOP1, active compounds read low 0.937 | locus YPL055C, strain LGE1, active compounds read low 0.988 | locus YPL241C, strain CIN2, active compounds read low 0.999 | locus YPR135W, strain CTF4, active compounds read low 0.963
